This is part of a sample that, as a whole, favours compounds with a hit. Of some 79,000 tested, about 15% had one in any assay. Unmarked numbers belong to inactive results. Calls of active or inactive are those of the source. No stated cut-off is given here; in the data, active means growth inhibition above about 70%; inactive means the rest.
How the values were obtained:
[1] = NCI Yeast Anticancer Drug Screen. Data for the rad50 strain (AID 155);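 further: 0% = growth of vehicle-only cultures of the same strain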; details: S. cerevisiae rad50 strain growth inhibition, active compounds read high
Procedure, shortened: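 Growth of the mutant yeast was measured after compound exposure and referenced to vehicle-treated cultures.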

[2] = NCI Yeast Anticancer Drug Screen. Data for the mec2-1 strain (AID 157); details: S. cerevisiae mec2-1 strain, active compounds read high
Procedure, shortened: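 Cells of the genetically defined mec2-1 yeast strain are incubated with test compound. Inhibition of growth is calculated against vehicle-treated controls.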

[3] = NCI Yeast Anticancer Drug Screen. Data for the sgs1 mgt1 strain (AID 161);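 further: 0% = growth of cultures given vehicle only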; details: S. cerevisiae sgs1 mgt1 strain, active compounds read high
Procedure, shortened: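 Genetically altered yeast, compound exposure, growth inhibition relative to vehicle.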

[4] = NCI Yeast Anticancer Drug Screen. Data for the cln2 rad14 strain (AID 165);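 further: 0% = growth equal to vehicle treated cultures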; details: S. cerevisiae cln2 rad14 strain, active compounds read high
Procedure, shortened: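 The screen exposed genetically defined yeast (cln2 rad14) to test compounds and scored growth inhibition relative to vehicle-treated controls.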

[5] = NCI Yeast Anticancer Drug Screen. Data for the bub3 strain (AID 167); details: S. cerevisiae bub3 mutant strain, active compounds read high
Procedure, shortened: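 Whole-cell yeast assay. The mutant strain was incubated with compounds, and growth inhibition was determined by comparison with vehicle-treated cells.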

[6] = NCI Yeast Anticancer Drug Screen. Data for the mlh1 rad18 strain (AID 175); details: S. cerevisiae mlh1 rad18 strain growth inhibition, active compounds read high
Procedure, shortened: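 Compound-treated yeast growth, normalised to vehicle controls. Strain bears defined DNA repair mutations.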

[7] = at 5.0 µM (retest, dose inferred, filed as 0.5)
[8] = at 50.0 µM (retest, dose inferred, filed as 5.0)

Row | SMILES | growth inhibition [1, 7] | growth inhibition [1, 8] | growth inhibition ([1]; at 50.0 µM) | growth inhibition [2, 7] | growth inhibition [2, 8] | growth inhibition ([2]; at 50.0 µM) | growth inhibition [3, 7] | growth inhibition [3, 8] | growth inhibition ([3]; at 50.0 µM) | growth inhibition [4, 7] | growth inhibition [4, 8] | growth inhibition ([4]; at 50.0 µM) | growth inhibition [5, 7] | growth inhibition [5, 8] | growth inhibition ([5]; at 50.0 µM) | growth inhibition [6, 7] | growth inhibition [6, 8] | growth inhibition ([6]; at 50.0 µM)
1 | COC1/C=C\C=C(/C)C(=O)NC2=CC(=O)C(N)=C(CC(C)CC(OC)C(O)C(C)C=C(C)C1OC(N)=O)C2=O (stereo not given) | -28% | 88% (active) | 86.4% (active) | -23% | 91% (active) | 87.7% (active) | 5% | 92% (active) | 88% (active) | -36% | 81% (active) | 76.9% (active) | -16% | 93% (active) | 87.9% (active) | -22% | 89% (active) | 84% (active)
2 | CC(=O)Nc1c([N+](=O)[O-])cc2c3c(cccc13)C=C2 | 3% | 77% (active) | 24.8% | 1% | 47% | 16.1% | 6% | 56% | 9.8% | 6% | 77% (active) | 74.9% (active) | 3% | 23% | -17.2% | 31% | 94% (active) | 67.8%
3 | COc1ccc(/C=C2/C(=O)ON=C2C)cc1OC | -15% | 35% | 93.3% (active) | -14% | 48% | 85.5% (active) | -14% | 48% | 89.1% (active) | -12% | 17% | 42.7% | -3% | 55% | 94.6% (active) | -9% | 61% | 79.2% (active)
4 | CCN(CC)CCCCNc1ccc(Cl)cc1 | -2% | 12% | 38.2% | 1% | -2% | 39.1% | -2% | 18% | 53.9% | 2% | -3% | -9.2% | -1% | 10% | 44.5% | -7% | 8% | 71.6% (active)
5 | O=C1C(c2ccc(Br)cc2)=[N+]([O-])c2ccccc21 | 9% | 94% (active) | 93.5% (active) | 12% | 84% (active) | 87.3% (active) | 10% | 94% (active) | 93.8% (active) | -4% | 47% | 85.5% (active) | 19% | 94% (active) | 96.4% (active) | 11% | 91% (active) | 95.8% (active)
6 | CC(C)CCN(CCC(C)C)C(=S)Nc1ccccc1 | -13% | 87% (active) | 92.7% (active) | 6% | 93% (active) | 89.2% (active) | -20% | 89% (active) | 86.8% (active) | -22% | 89% (active) | 90.8% (active) | -7% | 94% (active) | 92% (active) | -7% | 94% (active) | 92.5% (active)
7 | CCCCCCCCCCCC[N+](C)(C)C (tested in a mixture with another compound) | -7% | 99% (active) | 67.9% | 5% | 99% (active) | 93.8% (active) | -4% | 98% (active) | 49.2% | 5% | 98% (active) | 10.6% | 20% | 99% (active) | 88.5% (active) | 0% | 98% (active) | 64%
8 | CN(C)CCN(C)N=Nc1c(-c2ccc(Cl)cc2)n[nH]c1C(F)(F)F | 98% (active) | 99% (active) | 98.8% (active) | 99% (active) | 99% (active) | 99.7% (active) | 99% (active) | 99% (active) | 99.4% (active) | 99% (active) | 99% (active) | 99.3% (active) | 99% (active) | 99% (active) | 96% (active) | 99% (active) | 99% (active) | 99.5% (active)
9 | CCCCOc1ccc(NC(=S)Nc2ccc(OCCN(CC)CC)cc2)cc1 | -4% | 45% | 63.6% | 28% | 70% (active) | 39.1% | 21% | 67% | 83.8% (active) | 4% | 35% | 80.8% (active) | 3% | 54% | 71% (active) | 35% | 71% (active) | 79.2% (active)
10 | Oc1cc2ccccc2cc1O | 6% | 90% (active) | 95.5% (active) | 5% | 77% (active) | 86% (active) | 2% | 88% (active) | 93.8% (active) | 3% | 90% (active) | 92.4% (active) | 5% | 92% (active) | 96.1% (active) | 5% | 93% (active) | 96% (active)
